Source: PubChem BioAssay
The full list was thinned out, with hits kept by preference.
RT RNaseH block: blocks HIV-1 RNase H cleavage of RNA/DNA duplex; P04585; RT-RNase H RNA/DNA duplex cleavage, fluorescence; inhibition, % at 10 µM; 65,000 compounds, 1.9% hits; AID 565; in the data active = inhibition above about 50%
RmlCD inh mix: inhibitors of RmlC and RmlD coupled enzymes; RmlC/RmlD coupled enzyme inhibition, 384-well mixture HTS; inhibition, % at 5.5 µM; 110,000 compounds, 0.39% hits; in the data active = inhibition above about 30%, passing the limit was not always enough
RmlCD artifact: shows fluorescent artifact in RmlC/RmlD assay, dose-response counter-screen; AID 1696; shares compounds with RmlCD inh mix; calls only; RmlC/RmlD assay fluorescence artifact counter-screen; 360 compounds, 96% hits; call rule not given here;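 also: compound alone with no enzyme and no substrates present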
Active calls of the source: *; i = inactive; nt = no result given; + = active, no number.

SMILES | RT RNaseH block | RmlCD inh mix | RmlCD artifact
CCOC(=O)CC(=O)CSc1nc2ccc(C)cc2cc1C#N | -3 | + | +
Cc1occc1-c1nnc2sc(-c3ccc(-c4ccc(Cl)cc4)o3)nn12 | 24 | nt | nt
CCCCOc1ccc(C(=O)Nc2ccc(N3CCN(C)CC3)cc2)cc1 | 1 | -15 | nt
CCn1c(=N)n(CCO)c2ccccc21 | 8 | -6 | nt
COC(=O)c1cc(Cl)c(NC(=O)/C=C/c2ccc(Cl)cc2Cl)cc1OC | nt | 62* | +
COC(=O)c1cccc(CSc2nnc(-c3ccco3)n2-c2ccccc2)c1 | -8 | nt | nt
CNC(=O)c1cc2c(s1)-c1ccccc1CC2 | nt | nt | +
S=C(Nc1ccc(Cl)cc1)N1CCOCC1 | nt | -13 | nt
O=C1CC(=O)C(n2cncn2)C(c2ccc(Cl)cc2Cl)C1 (configuration not stated) | nt | 0 | nt
Cc1ccc(C2N(c3cccc(Cl)c3)C(=O)C3CCCN32)o1 (configuration not stated) | -19 | 11 | nt
CCOC(=O)c1c(C)oc2c1c1c(c3ccccc32)OCN(Cc2cccnc2)C1 | 17 | 4 | nt
O=C(c1coc(=O)c(Br)c1)N1CCCc2ccccc21 | 2 | 30 | nt
COc1cccc(C2C(C(=O)c3sc(C)nc3C)=C(O)C(=O)N2CCN2CCOCC2)c1OC (configuration not stated) | -17 | -47 | nt
O=C(O)C1C2C=CC(O2)C1C(=O)Nc1ccc(S(=O)(=O)N2CCc3ccccc32)cc1 (configuration not stated) | -14 | 5 | nt
Cc1c(C)c2cc(Cl)c(O)c(CN(C)C)c2oc1=O | -7 | 63* | +
CN(C(=O)C1CCCO1)c1nnc(-c2ccccn2)s1 (configuration not stated) | 8 | 162* | +
COc1cc2[nH]c(=O)n(CCCC(=O)N3CC=C(c4ccccc4)CC3)c(=O)c2cc1OC | -32 | 52* | i
Cc1ccc2nc(-c3cccc(S(=O)(=O)N(C)C)c3)cn2c1 | -9 | 10 | nt
COc1cc2c(cc1OC)-c1cc(OCc3cccnc3)nc(=O)n1CC2 | -9 | 115* | +
Cc1cccc2nc(Cn3c(=O)n(CCCC(=O)NCc4ccco4)c(=O)c4ccccc43)cc(=O)n12 | -21 | nt | nt
COc1ccc(-c2c[n+]3c4n2CCCCC4=C(c2ccccc2)C3)cc1 | nt | 91* | +
CCC(c1nnnn1C(C)(C)C)N(CCOC)Cc1cc2cccc(C)c2n2nnnc12 (configuration not stated) | -2 | 2 | nt
Cc1ccc(C(=O)Nc2nc3ccc(S(C)(=O)=O)cc3s2)o1 | nt | -2 | nt
O=C(O)C1CCC(=O)N(C2CCCCC2)C1c1ccccc1 (configuration not stated) | nt | -1 | nt
COC(=O)C(c1cc(OC)c(O)c(OC)c1)(N1CCNC(C)C1)C(F)(F)F (configuration not stated) | -10 | -1 | nt
SMILES | RT RNaseH block | RmlCD inh mix | RmlCD artifact
Cc1nonc1NC(=O)N1CCCC1 | 11 | -11 | nt
Cc1[nH]n(-c2ccccc2)c(=O)c1/C=N/c1ccccn1 | -5 | 3 | nt
Clc1cccc(-c2nn3c(-c4ccncc4)nnc3s2)c1 | -9 | nt | nt
Cc1ccc(NC(=O)C2CCN(S(=O)(=O)c3cccc4nonc34)CC2)nc1 | 14 | -11 | nt
N#CC1(C#N)COC23CCCCC2C1(C#N)C(=N)O3 (configuration not stated) | nt | 107* | +
CCN(CC)c1ccc(C(=O)Nc2cccc(F)c2)cc1 | 6 | -4 | nt
COc1ccccc1-c1nnc(N(C)C(=O)C2CCCO2)s1 (configuration not stated) | -1 | 37* | +
NNc1nnc(-c2ccccc2)c(-c2ccccc2)n1 | nt | 5 | nt
Fc1ccc(CN2CCSCC2)cc1Br | -4 | 7 | nt
CC1CCCN(C(=O)c2ccc3c(=O)n(Cc4ccc5c(c4)OCO5)c(=S)[nH]c3c2)C1 (configuration not stated) | nt | -8 | nt
CN1CCN(c2ccc(NC(=O)CSc3ccccc3)cc2F)CC1 | nt | -18 | nt
CCOC(=O)CC(=O)CSc1nc2c(cc1C#N)CCC2 | nt | 80* | +
CCN(CC)c1ccc2cc(-c3nc4ccccc4[nH]3)c(=O)oc2c1 | -66 | 30* | +
CN(C(=O)c1ccc(C#N)cc1)c1nnc(-c2ccccn2)s1 | nt | 40* | i
COc1ccc(-c2cc(=O)oc3c(C)c(O)c(CN(C)C)cc23)cc1 | -26 | -3 | nt
CC(=O)Nc1nc2nc(-c3ccccc3)cc(-c3ccccc3)n2n1 | nt | 18 | nt
COc1ccc(-c2cc(=Nc3ccc(C)cc3)c3ccccc3o2)cc1 | nt | 14 | nt
CCCc1cc(-n2cnc3ccccc32)n2c(nc3ccccc32)c1C#N | nt | 12 | nt
O=C(O)CCC(NC(=O)OCc1ccccc1)C(=O)O (configuration not stated) | -16 | nt | nt
NC(=O)CSc1nnc(CNc2cccc(Cl)c2)n1CCc1ccccc1 | -2 | -11 | nt
CCSc1nc2c(c(-c3ccc(C)o3)c1C#N)CCCC2 | nt | -6 | nt
O=c1c[n+]([O-])c2ccccc2n1OCc1ccccn1 | 0 | 2 | nt
COc1ccccc1-c1coc2c(CN3CCN(CCO)CC3)c(O)ccc2c1=O | 1 | 40* | +
COc1cc(NC(=O)c2cccs2)c(C(=O)OCC(=O)NCc2ccccc2)cc1OC | nt | 45* | +
CCOc1ccc(NS(=O)(=O)c2cc(OC)ccc2OC)cc1 | nt | -4 | nt
SMILES | RT RNaseH block | RmlCD inh mix | RmlCD artifact
O=C(Nc1ccc2nc(-c3ccccc3)[nH]c2c1)c1ccco1 | nt | -10 | nt
CCc1ccccc1NC(=O)CSc1nc2c(c(-c3ccco3)c1C#N)CCCC2 | 40 | 16 | nt
CN(C)C(=O)COC(=O)c1cc(Cl)cc(Cl)c1N | nt | 36* | +
CCOC(=O)Nc1ccc2c(CN3C(=O)NC4(CCCC4)C3=O)cc(=O)oc2c1 | 23 | 74* | +
COc1ccc(-c2cc3nc[nH]c(=O)c3s2)cc1 | nt | 51* | +
Cc1ccc(C(=O)O)cc1N=Cc1cc(Br)cc(Br)c1O | nt | nt | +
Cc1cccc(OCc2nnc(NC(=O)Cc3cccs3)s2)c1 | nt | -12 | nt
Cc1nc(NC(=O)/C=C/c2ccccc2)sc1C(=O)Nc1ccccc1Cl | nt | 37* | +
COc1ccc2[nH]cc(CCN(C)C)c2c1 | -1 | -11 | nt
CCOC(=O)c1cccc([P+](=O)O)c1 | -13 | 6 | nt
Cc1nnc(NC(=O)c2c(-c3ccccc3)noc2C)s1 | nt | -6 | nt
COc1ccc(-c2nnc3sc(-c4c(OC)cccc4OC)nn23)cc1 | 2 | nt | nt
COc1ccc(Cc2nnc(SCC(=O)NCC3CCCO3)o2)cc1 (configuration not stated) | -11 | 11 | nt
COc1ccc2c(c1)c1ncn(CCCN3CCOCC3)c(=O)c1n2C | nt | 106* | +
Cn1c(NN)nc2sc3c(c2c1=O)CC(C)(C)OC3 | nt | 7 | nt
CCOc1ccc(C(=O)OCn2nnc3ccccc3c2=O)cc1OC | -7 | -13 | nt
CN(C)CCSc1nnc2sc3ccccc3n12 | -3 | 25 | nt
CCCn1c(-c2cccs2)nc2nc3ccccc3nc21 | nt | 81* | +
CCc1cc2c(-c3ccccc3)cc(=O)oc2c(CN2CCOCC2)c1O | -15 | -6 | nt
COc1ccc(-c2nnc(NC(=O)C3CCCO3)s2)cc1 (configuration not stated) | nt | -8 | nt
CN(C)Cc1c(O)ccc2c3c(c(=O)oc12)CCCCC3 | nt | 117* | +
c1ccc2cc(-c3cc4ccccn4c3)ccc2c1 | nt | 91* | +
CCOc1ccc(C(=O)Nc2ccccc2N2CCCC2)cc1 | nt | -16 | nt
Fc1cccc(-n2ncc(-c3nnnn3-c3ccccc3)c2C(F)(F)F)c1 | nt | 12 | nt
